# Source: PubChem BioAssay
# Activity calls are given as the source filed them.
# Assay: S. cerevisiae growth modulation with rapamycin, primary screen, strain BY4716, OD600, 96 h (AID 1091); also: test concentration not given here
# Conditions: higher = more signal, called active from +8 up or from −8 down
row,Structure (SMILES),z-score
1,CCCC=C(CCC)[C@@H](NC(=O)c1ccccc1)c1ccc(C(=O)OC)cc1,-0.938 (inactive)
2,C=CCC(OC(C)=O)[C@@H]1[C@@H](N(Cc2cccc3ccccc23)C(=O)c2cccc3ccccc23)c2cc(OCCCO)ccc2N1C(=O)Cc1ccc2ccccc2c1 (some centres not stated),-1.45 (inactive)
3,C=C(COC)/C(=C/C[C@@H](OC(C)=O)c1ccccc1OCCO)c1cc(C(=O)OC)ccc1OC,-0.167 (inactive)
4,CO[C@H]1O[C@H](CO)[C@@H](OC(=O)Nc2ccc(C(F)(F)F)cc2)[C@H](OC(=O)Nc2ccccc2-c2ccccc2)[C@@H]1OC(=O)Nc1ccccc1-c1ccccc1,4.92 (inactive)
5,CCOC(=O)C[C@H]1[C@H](OC(=O)c2ccc(-c3ccccc3)cc2)[C@@H](NC(=O)CC(C)C)c2cc(OCCCO)ccc2N1C(=O)Cc1ccc(OC)cc1,0.143 (inactive)
6,CCOC(=O)C[C@H]1[C@H](OC(=O)c2cc3ccccc3oc2=O)[C@@H](NC(=O)C2CCCCC2)c2cc(OCCCO)ccc2N1C(=O)Cc1ccc(OC)cc1,-0.295 (inactive)
7,N#Cc1ccc(C(O)C2C=CC3C(=O)NC(=O)C3N2Nc2ccccn2)cc1 (configuration not stated),-0.657 (inactive)
8,O=C1C2C=CC(C(O)c3cccs3)N(Nc3ccccc3)C2C(=O)N1c1ccccc1 (configuration not stated),0.231 (inactive)
9,COC(=O)[C@@]1(Cc2ccc(OC)cc2)[C@H]2c3cc(C(=O)N4CCCC4)n(CCc4ccc(OC)c(Br)c4)c3C[C@H]2CN1C(=O)c1ccccc1,-0.751 (inactive)
10,CO[C@H]1O[C@H](CO)[C@@H](OC(=O)Nc2ccc(C(F)(F)F)cc2)[C@H](OC(=O)Nc2ccccc2-c2ccccc2)[C@H]1OC(=O)Nc1ccccc1-c1ccccc1,29.9 (active)
11,CCOC(=O)C1=C(C(=O)OCC)N(S(=O)(=O)CC[Si](C)(C)C)[C@H](c2ccccc2)CC1,1.85 (inactive)
12,CC(C)C(=C=CC[C@@H](O)c1ccccc1OCCO)C[C@@H](O)c1cc(Cl)cc(Cl)c1O,-0.443 (inactive)
13,COc1ccc(C#Cc2ccc3c(c2)[C@]2(C(=O)N3)[C@H](C(=O)Nc3nc4ccccc4s3)[C@H]3C(=O)O[C@H](c4ccccc4)[C@H](c4ccccc4)N3[C@@H]2c2ccc(OCCO)cc2)cc1,1.64 (inactive)
14,CC(=O)n1cc(C(O)C2C=CC3C(=O)N(c4ccccc4)C(=O)C3N2Nc2ccccc2F)c2ccccc21 (configuration not stated),-1.6 (inactive)
15,COCCOC(=O)N1C(=O)[C@@]2(c3cc(C#CC4(O)CCCCCC4)ccc31)[C@H](c1ccc(OCCO)cc1)N1[C@H](c3ccccc3)[C@H](c3ccccc3)OC(=O)[C@H]1[C@@H]2C(N)=O,4.69 (inactive)
16,COc1cc2c(cc1O)C(c1ccc(CN3CCCC3)cc1)N(Cc1ccc([N+](=O)[O-])o1)CC2 (configuration not stated),-0.604 (inactive)
17,COc1ccc(CCNC(=O)[C@@]2(C)c3ccccc3C(=O)N(Cc3cc(C(F)(F)F)cc(C(F)(F)F)c3)[C@H]2c2ccc(CO)cc2)cc1,1.09 (inactive)
